These results are taken from ChEMBL document CHEMBL3988442, “University of Dundee, Small-Polar-MMV Screening Library” (2021).

For this test, the target named is T1, Aspartate--tRNA(Asp/Asn) ligase (Mycobacterium tuberculosis (strain ATCC 25618 / H37Rv)) (UniProt P9WFW3).
T1 sequence (whole entry): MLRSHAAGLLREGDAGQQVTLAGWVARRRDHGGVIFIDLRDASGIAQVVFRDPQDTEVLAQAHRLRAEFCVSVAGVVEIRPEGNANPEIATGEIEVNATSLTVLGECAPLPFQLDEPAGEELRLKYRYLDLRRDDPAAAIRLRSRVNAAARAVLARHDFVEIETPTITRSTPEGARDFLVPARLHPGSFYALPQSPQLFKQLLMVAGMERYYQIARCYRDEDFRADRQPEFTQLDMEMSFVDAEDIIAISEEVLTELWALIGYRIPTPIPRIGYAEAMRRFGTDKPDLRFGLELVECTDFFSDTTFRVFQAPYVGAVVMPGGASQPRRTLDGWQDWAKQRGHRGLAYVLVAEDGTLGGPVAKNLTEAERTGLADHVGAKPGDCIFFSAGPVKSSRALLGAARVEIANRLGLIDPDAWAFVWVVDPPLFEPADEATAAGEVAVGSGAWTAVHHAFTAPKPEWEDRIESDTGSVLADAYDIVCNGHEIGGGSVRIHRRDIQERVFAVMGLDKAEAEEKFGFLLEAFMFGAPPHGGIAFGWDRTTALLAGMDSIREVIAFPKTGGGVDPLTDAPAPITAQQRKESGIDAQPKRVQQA
As to the kind of experiment: Assay for Asp RNA synthetase-1 from Mycobacterium tuberculosis. As to conditions: 30 µM. More on the design: scale not given: in the data most compounds retested in dose-response had high values. In kind it is functional.
Turning to `COc1ncc(C2CC(=O)NCc3nc4ccccn4c32)cn1` (stereo not given), the Percent Effect was -1.4%.

In the case of `Cc1ccccc1C1CCCN1C(=O)CN1CC2(CCNCC2)OC1=O` (stereo not given), the Percent Effect came out at 3.25%.

On to `Cc1cc(C(=O)NCC(C)N2CCc3ccccc32)no1` (stereo not given), for which the Percent Effect was -0.278%.

Regarding `CC(=O)N(Cc1noc(C)n1)C1CCN(Cc2ccccc2C#N)C1` (stereo not given), the Percent Effect was 2.26%.

Turning to `O=C(c1ccncc1)N1CCCC2(COCCN(c3ccccc3)C2)C1` (stereo not given), the Percent Effect came to 2.82%.

`CC(=O)NC1CCCN(C(=O)c2ccc(Br)cc2O)C1` (stereo not given): the Percent Effect is 2.34%.

As to `Cc1oc(C(=O)O)cc1S(=O)(=O)Nc1cc(Cl)ccc1F`, the Percent Effect was -2.58%.

On to `CCS(=O)(=O)c1ccccc1N1CCC(NC(=O)c2ccc[nH]2)CC1`, for which the Percent Effect was -2.04%.

Regarding `Cc1nn2c(N3CCC(O)C3)cc(-c3ccccc3)nc2c1C` (stereo not given), the Percent Effect is -2.73%.

With `O=C(CCNC(=O)c1ccccc1)Nc1ccncc1`, the Percent Effect is -1.89%.

In the case of `c1ccc2sc(CN3CCCC3c3noc(C4CC4)n3)nc2c1` (stereo not given), the Percent Effect is -1.34%.

`CC(C)Cc1noc(CN2CCOCC2)n1`: the Percent Effect is -2.59%.

With `O=S(=O)(NCC1CCOc2ccccc2C1)N1CCOCC1` (stereo not given), the Percent Effect worked out at 6.99%.

For `O=C(c1ccncn1)N1CCO[C@H]2[C@@H](OCc3cccnc3)CC[C@@H]21`, the Percent Effect came out at 5.42%.

Consider `NC(=O)Nc1cccc(Oc2ccccn2)c1`, for which the Percent Effect was -2.58%.

Regarding `CC(O)CN1CCN(C(=O)CN(C)c2ccc(Cl)cn2)CC1` (stereo not given), the Percent Effect worked out at 0.546%.

`CC(=O)N1CCC2(CC1)COCCN2Cc1ccc(F)cc1`: the Percent Effect is -4.11%.

With `CCc1nc(C2CCCN2Cc2nc(C3CC3)no2)no1` (stereo not given), the Percent Effect was -4.58%.

With `COCc1nc(C(=O)N2CCCCC2Cn2cc(C)cn2)cs1` (stereo not given), the Percent Effect worked out at 0.0865%.

For the molecule `Cc1nc(C)n(C2CCCN(C(=O)c3ccc(NC4CC4)nc3)C2)n1` (stereo not given), the Percent Effect was -1.66%.

`COc1ncccc1NC(=O)C1CCS(=O)(=O)C1` (stereo not given): the Percent Effect is -3.61%.

On to `CC1=N[C@@]2(CC[C@@H]3CN(CC(=O)N(C)C)C[C@@H]32)C(=O)N1CC(C)C`, for which the Percent Effect is -0.203%.

In the case of `CC(NC(=O)COc1ccc(F)cc1)c1nnc2n1CCCCC2` (stereo not given), the Percent Effect came out at 8.46%.

Regarding `CN(Cc1ccsc1)C(=O)c1cccc(NS(C)(=O)=O)c1`, the Percent Effect is -4.16%.

For the molecule `COC[C@]12COC[C@H]1CN(Cc1cc(OC)cc(OC)c1)C2`, the Percent Effect was -1.51%.

On to `NC(=O)c1cnn2c1NCC(CNCCCOc1ccccc1F)C2` (stereo not given), for which the Percent Effect is -0.278%.

Consider `CN(C)C(=O)CN1CCCCC1c1nc(N)ncc1-c1ccccc1` (stereo not given), for which the Percent Effect is -1.04%.

For `CC1c2ncc(COc3cccnc3)n2CCN1C(=O)C1=CCCC1` (stereo not given), the Percent Effect is -4.09%.

For the molecule `CN(Cc1cnn(C)c1)C(=O)Cn1c(CS(C)(=O)=O)nc2ccccc21`, the Percent Effect was -0.869%.

For `CSC(C)C(=O)N1CCCN(Cc2cnn(C(C)C)c2)CC1` (stereo not given), the Percent Effect was -0.235%.

Take `COc1ccc(OC)c(-c2nc(CN(C)Cc3nncn3C)c(C)o2)c1`: the Percent Effect is 5.61%.

Consider `Cc1cc(-c2cnc(NCc3cccnc3)nc2C(C)(C)C)on1`, for which the Percent Effect stood at 2.07%.

As to `COCC(NC(=O)c1cc[nH]n1)c1cccc(C(F)(F)F)c1` (stereo not given), the Percent Effect was -7.45%.

Turning to `Cc1ccc(C(=O)Nc2cn[nH]c2)cc1C`, the Percent Effect is -2.79%.

In the case of `Cc1cc(CNC(=O)NC(C)c2ccc(N3CCOCC3)cc2)no1` (stereo not given), the Percent Effect worked out at 5.56%.

As to `O=C1NC2(CCN(C(=O)c3ccccc3)CC2)CC1c1cccnc1` (stereo not given), the Percent Effect was -4.95%.

`O=C(Cc1csc(-c2ccco2)n1)N1CCN(c2cnccn2)CC1`: the Percent Effect is -2.43%.

Consider `Cc1cc(C)n(CCC(=O)N2CCCC(n3cncn3)C2)n1` (stereo not given), for which the Percent Effect was -6.22%.

For `CC(C)(C)c1nc(CN2CCCC(Cn3cncn3)C2)cs1` (stereo not given), the Percent Effect came out at 4.23%.

On to `Cn1ncc2c1NC(=O)CC2c1ccc(O)cc1` (stereo not given), for which the Percent Effect was 0.0331%.
